Source: PubChem BioAssay (several laboratories)
CYP2C19 inh: human CYP2C19 inhibition; P33261; CYP2C19 Supersomes, luciferin-H EGE luminescence, 30 min; inhibition, % at 5 µM; 96,000 tested, 21% active; AID 778;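 active = CYP2C19 inhibition above a set limit at 5 µM in the primary screen, cut at about 50% in these data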;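 note: plate controls were negative control wells for no effect and 2.5 mM tranylcypromine positive control for full effect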
Target sequence (P33261 whole entry, looked up): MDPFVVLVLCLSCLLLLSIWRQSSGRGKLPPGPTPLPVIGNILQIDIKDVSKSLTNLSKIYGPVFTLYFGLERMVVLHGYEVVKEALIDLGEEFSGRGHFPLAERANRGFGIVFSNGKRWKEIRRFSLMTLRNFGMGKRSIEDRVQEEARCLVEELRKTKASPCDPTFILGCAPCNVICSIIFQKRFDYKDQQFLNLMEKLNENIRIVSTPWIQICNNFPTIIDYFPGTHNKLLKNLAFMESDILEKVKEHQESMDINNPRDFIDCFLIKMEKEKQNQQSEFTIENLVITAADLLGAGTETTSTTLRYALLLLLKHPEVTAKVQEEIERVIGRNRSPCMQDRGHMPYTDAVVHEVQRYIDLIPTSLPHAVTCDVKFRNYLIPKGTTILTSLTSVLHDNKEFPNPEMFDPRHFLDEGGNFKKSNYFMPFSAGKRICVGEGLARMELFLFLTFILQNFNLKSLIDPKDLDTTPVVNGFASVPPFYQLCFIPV
Measles CPE: protection of cells from measles virus. protection (pct of control), % at 4 µM. AID 841. Measles virus-infected cells, CPE protection, absorbance. 140,000 tested, 1.5% active; in the data active = protection mostly above about 24%, no sharp cut-off; inactive = mostly below about 26%
CYP2C9 activ: activators of human CYP2C9 | P11712 | recombinant CYP2C9, luciferin-H conversion, luminescence; hits give high values; factor 1 = untreated enzyme, 0 = blocked | activation factor at 5 µM | 96,000 tested, 1.4% active;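 active = activation factor of 2 or more for CYP2C9 at a 5 µM dose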;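 note: 0 = sulfaphenazole-blocked wells and 1 = vehicle-only wells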
CYP2C9 inhib: blocks human cytochrome P450 2C9; CYP2C9 Supersomes, luciferin-H conversion, luminescence; inhibition, % at 5 µM; 96,000 tested, 20% active;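 active = blocking of liver enzyme CYP2C9 beyond about 50% at 5 µM, limit read from the data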
CYP2C19 activ: cytochrome P450 2C19 (human) activation | AID 1025 | recombinant CYP2C19, luciferin-H EGE luminescence; hits give high values; 0 = fully inhibited enzyme, 1 = untreated enzyme | activation factor at 5 µM | P33261 | 96,000 tested, under 10 active;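 active = activation factor of at least 2 at 5 µM in the primary screen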;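 note: 0 = wells with 2.5 mM tranylcypromine and 1 = vehicle-only wells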
The depositor's hits bear a star; / = no result shown. Compounds with a hit are over-represented: about 22% of the library has one in this group of screens.

SMILES	CYP2C19 inh	Measles CPE	CYP2C9 activ	CYP2C9 inhib	CYP2C19 activ
c1ccc(CSc2n[nH]c(-c3ccco3)n2)cc1	61*	14	0.8	17	0.4
CCOc1ccc2ncc(S(=O)(=O)c3ccccc3)c(N3CCN(c4ccc(OC)cc4)CC3)c2c1	/	12	/	/	/
COC(=O)c1ccc(CNC(=O)COc2ccccc2Br)o1	71*	32	1	2	0.3
COc1ccc(/C=N/NC(=O)c2nn(-c3ccc(C)c(C)c3)c(=O)c3ccccc23)cc1	15	6	0.4	64*	0.9
COc1ccc(C)cc1NC(=O)c1ccc(N(C)S(C)(=O)=O)cc1	32	7	2.5*	-147	0.7
COC(=O)c1ccc(NC(=O)CN(c2ccc3c(c2)OCO3)S(C)(=O)=O)cc1	/	26	/	/	/
CCOC(=O)C(C)n1cnc2c(nnn2-c2ccc(C)cc2)c1=O (configuration not stated)	2	4	0.8	16	1
O=C(NC1CCCc2ccccc21)C1CCN(S(=O)(=O)c2cnc[nH]2)CC1 (configuration not stated)	44	9	0.3	70*	0.6
Cc1cccc2cc(CN(Cc3ccco3)C(=O)Nc3cccc(C#N)c3)c(Cl)nc12	62*	18	0.1	95*	0.4
CC(C)=C1C(=O)NN(c2ccc(F)c(Cl)c2)C1=O	-4	29	1	-2	1
COc1ccc(NC(=O)CC2C(=O)N(C)C(=S)N2Cc2ccco2)cc1 (configuration not stated)	/	9	/	/	/
Cc1cc2ccccc2c(=O)n1CC(=O)N1CCN(c2cccc(Cl)c2)CC1	-8	9	1.2	-20	1.1
Cc1ccc2nc(-c3ccccc3)cc(C(=O)NCCCn3ccnc3)c2c1	81*	2	0	98*	0.2
Cc1ccc(S(=O)(=O)N(CCO)c2cc3c(s2)CCCC3)cc1	99*	5	0.9	9	0
O=C(Nc1nc(-c2ccc3c(c2)OCCO3)cs1)c1ccc(S(=O)(=O)N2CCCCC2)cc1	7	4	0.6	36	0.9
Cc1cc2nc(C3CCCN(C(=S)Nc4ccccc4)C3)[nH]c2cc1C (configuration not stated)	-5	6	1	-4	1.1
COc1ccc(Nc2nc(-c3cccs3)cs2)cc1	2	7	1.1	-5	1
CC(C)Sc1nnc(Nc2ccccc2)s1	69*	27	0.4	59*	0.3
OCCN(Cc1ccccc1)Cc1ccc(Cl)cc1Cl	95*	7	0.4	57*	0
COc1ccc(/C=c2\s/c(=C/C(=O)c3ccc(C)cc3)[nH]c2=O)c(OC)c1	/	27	/	/	/
O=C(NCc1ccncc1)c1cccc(Cn2cc(Br)cn2)c1	88*	3	0.1	90*	0.1
COc1ccc2cc3cc(C(=O)Nc4ccccc4N4CCN(C)CC4)oc3nc2c1	61*	4	0.7	26	0.4
N#Cc1nc(COc2ccccc2)oc1N1CCCCC1	50	6	0.7	34	0.5
OCCNc1nc(Nc2ccccc2)nc(Nc2ccccc2)n1	20	6	0.3	66*	0.8
Cc1cccc(N2CCN(S(=O)(=O)c3ccc(S(=O)(=O)N4CCCC4)cc3)CC2)c1C	8	8	0.8	24	0.9
SMILES	CYP2C19 inh	Measles CPE	CYP2C9 activ	CYP2C9 inhib	CYP2C19 activ
Cc1nn(Cc2ccccc2Cl)c(C)c1NC(=O)c1ccn(C)n1	/	4	/	/	/
Cc1nn(-c2ccccc2Cl)c(Cl)c1/C=N/Nc1nc2ccccc2s1	/	4	/	/	/
Cc1ccc(NC(=O)c2cc3c(s2)CCC3)cc1S(=O)(=O)N1CCOCC1	-34	20	1	0	1.3
O=C(c1cccs1)c1coc2ccc(O)c(CN(CCO)CCO)c12	26	18	1	0	0.7
CCc1ccc(NC(=O)CSc2nc3cc(C(=O)OC)ccc3c(=O)n2CC2CCCO2)cc1 (configuration not stated)	20	4	0.5	46	0.8
COCCNCCCCOc1c(Cl)cc(C)cc1Br	17	4	1.1	-8	0.8
O=C(Nc1nc(-c2ccccc2)cs1)c1cccnc1	67*	18	0.6	37	0.3
Cc1noc(C)c1COC(=O)c1cc(C)n(-c2ccccc2)c1C	21	13	0.6	38	0.8
Cc1cnn(C(=O)c2cc(-c3ccccc3)nc3ccccc23)c1	19	7	0.8	23	0.8
CN(C)S(=O)(=O)N1CCC(c2ccc(F)cc2)C(COc2ccc3c(c2)OCO3)C1 (configuration not stated)	79*	24	0.1	95*	0.2
Cc1cc(C)c2c(C)c(C(=O)Nc3c(C)n(C)n(-c4ccccc4)c3=O)oc2c1	/	23	/	/	/
CCOC(=O)C1CCCN(S(=O)(=O)c2cn(C)c(=O)n(C)c2=O)C1 (configuration not stated)	78*	8	0.8	16	0.2
CCOc1ccc(-c2cc(C(=O)N3CCN(C)CC3)c3ccccc3n2)cc1	-4	5	0.8	22	1
CN(C)c1ccc(N/C=C/C(=O)c2ccc(F)cc2)cc1	69*	4	0.9	5	0.3
Cc1[nH]c2ccccc2c1C(=O)COC(=O)C1CC(=O)N(Cc2ccco2)C1 (configuration not stated)	56*	6	0.9	11	0.4
CC1=C(C(=O)OC(C)C)C(c2cn(-c3ccccc3)nc2-c2cccs2)NC(=O)N1 (configuration not stated)	/	12	/	/	/
Cc1ccc(NC(=O)c2cccc(OCc3c(C)noc3C)c2)cc1	91*	13	0	95*	0.1
O=C(CN1CCOCC1)Nc1ccc(S(=O)(=O)N2CCCCCC2)cc1	7	15	1	1	0.9
CCN(CC)S(=O)(=O)c1cccc(NC(=O)COC(=O)CCc2nc3ccccc3s2)c1	9	16	2.3*	-125	0.9
O=C(Nc1nc2ccccc2s1)c1cc(-c2ccccc2)nn1-c1ccccc1	/	7	/	/	/
CCOc1ccc(N(CC(=O)OC)S(=O)(=O)c2ccc3c(c2)n(C)c(=O)c(=O)n3C)cc1	11	9	0.4	56*	0.9
COc1ccc(Oc2ccccc2/C=N/O)cc1	70*	13	1.2	-18	0.3
Cc1ccc(C2/C(=C(/O)c3ccccc3)C(=O)C(=O)N2CCN2CCOCC2)o1 (configuration not stated)	-2	23	0.8	15	1
CCOc1cc(CNCCSc2nnnn2C)cc(Br)c1OCc1ccccc1	94*	4	0.2	81*	0.1
CCOC(=O)C1=C(C)C2C3C(=O)N(c4ccc(C)cc4C)C(=O)C3C1(C)C1C(=O)N(c3ccc(C)cc3C)C(=O)C21 (configuration not stated)	/	8	/	/	/
SMILES	CYP2C19 inh	Measles CPE	CYP2C9 activ	CYP2C9 inhib	CYP2C19 activ
COC(=O)c1c(C)[nH]c(C(C)=O)c1C	44	5	0.5	55*	0.6
Cc1ccc(S(=O)(=O)c2c(C)cc(C)nc2Cl)cc1	94*	6	1.7	-70	0.1
Cc1ccc(CNC(=O)CN(C)S(=O)(=O)c2cnc[nH]2)cc1	/	3	/	/	/
O=C(O)CCc1ccc(-c2ccccc2)n1NC(=O)c1ccco1	37	5	0.9	15	0.6
COC(=O)c1ccc(-n2nnnc2SCC(=O)Nc2cc(OC)ccc2OC)cc1	14	7	0.9	11	0.9
O=C(Nc1ccc2c(c1)OCO2)C1CCCN(c2nc3ccccc3s2)C1 (configuration not stated)	48	2	0.5	54*	0.5
Cn1c(NC(=O)C2CC2)cc(=O)n(C)c1=O	-22	22	1.1	-9	1.2
